# Bioassay records as filed in PubChem BioAssay.
# NOD2-RIPK2 inh: NOD2-RIPK2 protein interaction inhibition | hit rate 0.38% among 360,000 | inhibition, % at 4.98 µM | O43353 | CHO BLA complementation NOD2-RIPK2, CCF4 ratio; in the data active = inhibition above about 21%;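 also: 0% = vehicle only and 100% = reference blocker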
# Target sequence (O43353 whole entry, looked up): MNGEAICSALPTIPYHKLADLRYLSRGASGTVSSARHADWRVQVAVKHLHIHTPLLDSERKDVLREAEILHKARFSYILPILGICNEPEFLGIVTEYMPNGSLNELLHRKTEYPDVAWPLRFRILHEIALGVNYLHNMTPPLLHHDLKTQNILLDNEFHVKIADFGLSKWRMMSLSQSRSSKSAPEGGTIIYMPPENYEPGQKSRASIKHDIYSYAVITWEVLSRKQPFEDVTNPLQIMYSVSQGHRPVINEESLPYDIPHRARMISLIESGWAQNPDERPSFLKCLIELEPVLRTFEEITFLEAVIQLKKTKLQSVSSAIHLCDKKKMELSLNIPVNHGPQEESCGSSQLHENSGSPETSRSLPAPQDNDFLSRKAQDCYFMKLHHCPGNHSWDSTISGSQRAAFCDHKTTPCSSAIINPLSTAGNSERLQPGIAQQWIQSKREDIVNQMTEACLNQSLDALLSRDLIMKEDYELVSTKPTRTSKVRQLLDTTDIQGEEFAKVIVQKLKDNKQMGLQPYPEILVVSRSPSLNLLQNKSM
# TMEM16A inh: mouse TMEM16A channel inhibition, primary screen; hit rate 1.2% among 310,000; HEK293 TMEM16A/YFP iodide influx fluorescence, ionomycin; normalized B-score (activity score, 25-100; higher = stronger inhibition) at 10 µM; Q8BHY3;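 active = ratio plate-corrected score three or more library SD toward inhibition, starting fluorescence score within five deviations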;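 also: score derived from kinetic fluorescence span divided by baseline fluorescence per well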
# GRK2 inh: inhibitors of human GRK2 displacing RNA aptamer; P25098; bead flow cytometry, FAM-aptamer displacement from GRK2; inhibition of aptamer binding, % at 10 µM; hit rate 0.59% among 330,000; AID 488847;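 active = inhibition of aptamer binding above 40%, roughly 3 SD of noise, on plates passing a quality check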;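 also: median bead fluorescence of bound FAM aptamer so fluorescent compounds give negative values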
# TMEM16A act: mouse TMEM16A channel activation, primary screen; HEK293 TMEM16A/YFP-H148Q/I152L, iodide quench fluorescence; stronger effect = lower value; B-score at 10 µM; hit rate 0.3% among 340,000; AID 623877;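 active = fluorescence-ratio B-score plate-corrected deviation score at least 3 library SD below zero, with starting fluorescence score within 5 deviations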;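 also: channel opened by trigger with iodide after compound preincubation; score built on the fluorescence ratio of max minus min over baseline; more negative score means more quench and so TMEM16A activation or potentiation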
# TLR9-MyD88 inh: TLR9-MyD88 interaction inhibition; inhibition, % at 4.98 µM; CHO BLA complementation TLR9-MyD88, CCF4 FRET ratio; hit rate 0.21% among 340,000;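 active = inhibition above the mean over all tested compounds plus 3 SD, cut at about 21% in these data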;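 also: 0% = DMSO only wells and 100% = clavulanate BLA inhibitor control wells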
# TLR4-MyD88 BLA: inhibitors of human TLR4-MyD88 binding. HeLa CL3-4 TLR4/MyD88 BLA complementation, FRET ratio. hit rate 0.18% among 200,000. inhibition, % at 8.4 µM. AID 861; in the data active = inhibition above about 25%;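 also: 0% = vehicle and 100% = reference inhibitor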
# TMEM16A reconf: re-confirmation of mouse TMEM16A chloride channel inhibitors. inhibition, % at 10 µM. hit rate 39% among 2,300. HEK293 TMEM16A/YFP-H148Q, iodide quench fluorescence; ionomycin added to raise cell calcium. shares compounds with TMEM16A inh;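 active = mean duplicate percent inhibition, scaled so buffer wells are 0 and the reference blocker 100, over three buffer SD above buffer mean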
# HEK293 Ca mobil: alters calcium mobilization in TMEM16A HEK293 cells, counter-screen. hit rate 2% among 2,300. shares compounds with TMEM16A inh. calcium response (% of ionomycin), % at 10 µM. TMEM16A/YFP HEK293, Fluo4 calcium mobilization;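 active = duplicate-averaged calcium signal over 20% of the ionomycin maximum, relative to buffer baseline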;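 also: each well's signal is peak minus trough fluorescence divided by its pre-addition baseline; 0% = buffer wells and 100% = ionomycin wells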
# YFP-HEK293 quench: counter-screen for TMEM16A inhibitors: effect in parental YFP-HEK293 cells. iodide YFP quench, ionomycin. 2,300 tested, under 10 active. AID 652233. YFP ratio F(max-min)/F0 at 10 µM. shares compounds with TMEM16A inh;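 active = yellow fluorescent protein signal ratio exceeding the buffer control mean by over 5 SD of those controls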;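 also: ratio is mean of duplicate wells from kinetic YFP trace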
# ClC-1 rat inh: selectivity of TMEM16A inhibitors: inhibition of rat ClC-1 chloride channel; shares compounds with TMEM16A inh; CHO ClC-1-YFP, iodide influx fluorescence quench; iodide control reads 0, buffer control 100; ratio percent, % at 10 µM; 2,300 tested, under 10 active; AID 652236;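 active = duplicate-mean ratio percent above the mean of iodide-only control wells, which defines zero, plus 5 of their SD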;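 also: higher percent means stronger block of ClC-1 iodide influx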
# Numbers without * were called inactive; i = inactive; . = no result given. Most compounds without a hit are left out; they make up all but 2.2% or so of the library.
SMILES,NOD2-RIPK2 inh,TMEM16A inh,GRK2 inh,TMEM16A act,TLR9-MyD88 inh,TLR4-MyD88 BLA,TMEM16A reconf,HEK293 Ca mobil,YFP-HEK293 quench,ClC-1 rat inh
Cc1ccc(C)c(C(C)NC(=O)Cc2cccs2)c1 (centres undefined),-7,i,0,i,-12,.,.,.,.,.
CC1CC(c2ccccc2)n2nc(N3C(=O)c4ccccc4C3=O)nc2N1 (centres undefined),-3,25*,0,i,-8,-13,i,i,-1.2,-14
Cc1cnc(C(=O)OCC(=O)NC2CCCCCCC2)cn1,-12,i,0,i,-2,0,.,.,.,.
COc1ccc(Cl)cc1Cn1c(C)c(C(=O)NCc2ccc(F)cc2)sc1=O,4,.,.,.,.,.,.,.,.,.
CCOC(=O)c1c(Cc2ccccc2)c[nH]c1C,-2,i,0,i,1,1,.,.,.,.
CCCN1CCc2c(sc(NC(=O)c3ccc(S(=O)(=O)N(C)c4ccccc4)cc3)c2C(=O)NC)C1,0,i,0,i,-1,.,24%*,i,-0.77,4
COc1ccc(-c2cc(C(=O)N/N=C(\C)c3cccnc3)c3ccccc3n2)c(OC)c1,-10,i,3,i,-3,.,.,.,.,.
CCOc1ccc(CCNC(=O)CN2C(=O)NC3(CCCCC3)C2=O)cc1OCC,0,i,0,i,-8,.,.,.,.,.
Cc1nc(-c2cccc(NC(=O)COc3ccc(Cl)cc3)c2)cs1,10,25*,2,i,10,.,i,i,-1.1,-5
O=C(CSc1nc2ccccc2c(=O)[nH]1)N1CCOCC1,3,i,0,i,-8,19,i,i,-1.3,-6
N#C/C(=C/c1ccco1)C(N)=S,-13,i,3,i,6,.,.,.,.,.
O=C(COc1ccc2ccccc2c1)Nc1cccc(C(=O)Nc2ccccc2C(=O)O)c1,-7,i,10,i,2,-12,.,.,.,.
COc1ccc(C2C3=C(Nc4ncnn42)c2ccccc2CCC3)cc1 (centres undefined),-11,i,0,i,-1,3,.,.,.,.
Cc1cc(C)n(Cc2ccc(C(=O)O)cc2)n1,2,i,1,i,9,2,.,.,.,.
COc1ccc(C2OCC(C)([N+](=O)[O-])CO2)cc1 (centres undefined),6,.,.,i,3,.,.,.,.,.
CSc1nc(COC(=O)NC(C)C)c(COC(=O)NC(C)C)n1Cc1ccccc1,-13,.,.,.,.,.,.,.,.,.
CCC(C)C(NC(=O)C1CCC(C)CC1)C(=O)NC(C(=O)OC)C(C)C (centres undefined),-4,i,2,i,-4,7,.,.,.,.
COC(=O)c1cc(CSc2nc3ccccc3c(=O)n2C)oc1C,1,100*,0,i,12,.,34%*,i,-1.1,-12
N#Cc1c(-n2cccc2/C=N/O)sc2c1CCCC2,-8,i,0,i,-4,13,.,.,.,.
O=S(=O)(c1ccccc1)N1CCN=C1SCc1c(F)cccc1Cl,-9,100*,0,i,9,.,i,i,-1,-4
O=C(N/N=C/c1sc(N2CCOCC2)nc1-c1ccccc1)c1ccccc1Cl,-6,i,0,i,8,1,.,.,.,.
CC1(C)C(C=C(Cl)Cl)C1C(=O)N/N=C/c1ccccc1F (centres undefined),-3,25*,0,i,-13,.,i,i,-1.1,-13
Cc1ccc(N(C)S(=O)(=O)c2ccc(-c3cc(C)no3)s2)cc1,-1,25*,0,i,-3,.,33%*,i,-0.98,-12
CCc1ccc(C(=O)Nc2ccc(OC)c(S(=O)(=O)N3CCOCC3)c2)cc1,6,100*,3,i,0,10,i,i,-0.98,-9
O=C(Nc1nc(-c2ccc(Cl)s2)cs1)c1cccs1,16,25*,2,i,5,-16,i,i,-0.96,-18
SMILES,NOD2-RIPK2 inh,TMEM16A inh,GRK2 inh,TMEM16A act,TLR9-MyD88 inh,TLR4-MyD88 BLA,TMEM16A reconf,HEK293 Ca mobil,YFP-HEK293 quench,ClC-1 rat inh
Cc1cccc(OCCC(=O)Nc2ccc(N3CCOCC3)cc2N2CCOCC2)c1,-5,.,0,i,-3,.,.,.,.,.
O=C(COc1ccccc1-c1ccccc1)N/N=C/c1cccc2ccccc12,12,i,0,i,-2,-6,.,.,.,.
O=C(C1=C(O)/C(=C/c2ccc(O)cc2)CCC1)C(F)(F)F,6,25*,0,i,3,-10,i,i,-0.93,-21
CC(C)n1c(-c2ccc(C(C)(C)C)cc2)n[nH]c1=S,-6,100*,0,i,-6,-4,i,i,-1.1,-13
COc1ccc(C2c3[nH]c4ccccc4c3CCN2C(=O)c2ccccc2C(C)=O)c(F)c1 (centres undefined),0,i,0,i,-7,.,.,.,.,.
COc1ccc(C(=O)Nc2ccc(C)c(S(=O)(=O)N3CCCCCC3)c2)cc1,-6,100*,4,i,-5,10,i,i,-1.1,-2
NC(=O)CSc1nnc(Cn2c(=O)sc3ccccc32)n1-c1cccc(Cl)c1,1,25*,1,i,-9,-2,i,i,-1.3,-6
N#Cc1c(N2CCN(C(=O)c3ccco3)CC2)nc(-c2ccccc2)c2c1CCCC2,1,100*,3,i,0,15,24%*,i,-1.2,-12
CC1CC(C)CN(c2nc(N(C)c3ccccc3)nc(N)c2[N+](=O)[O-])C1 (centres undefined),5,25*,2,i,0,.,i,i,-1.1,-16
CC(C)Cc1nc(N2CCN(C(=O)c3ccco3)CC2)c(C#N)c2c1CCC2,13,25*,7,i,2,2,i,i,-1.3,-16
CN1C(=O)C2(OCC(COc3ccc(Cl)cc3)O2)c2ccccc21 (centres undefined),-5,100*,0,i,3,-1,18%*,i,-1,-8
O=C1CCCN1c1ccc(S(=O)(=O)NCCOc2ccccc2)cc1,-17,i,0,i,-3,-1,.,.,.,.
O=C(Nc1nnc(C(F)(F)F)s1)c1ccc(Br)s1,3,100*,1,i,15,-11,26%*,i,-0.93,-16
